Assay results: PubChem BioAssay AID1851 (National Center for Advancing Translational Sciences (NCATS), 2009)
Where “and” joins values, the source holds several entries; their conditions need not be identical. Equal entries are not always repeated. Among all 16,000 compounds or so, about 4,000 (25%) were called active. Inconclusive results (about 26%) are left out. The call rests on the fitted dose curve; in most records, active means well fitted curve in the direction sought with a large enough effect; inconclusive means small, poorly fitted or top-dose-only effect, or effect the other way; inactive means no such curve, though single readings can be large or run the other way. The list is a sample of the results. The source holds several records for some structures; these can differ, active in one and inactive in another.

biological target: Cytochrome P450 2C9 (Homo sapiens) (UniProt P11712); assay: Cytochrome panel assay with activity outcomes; details: recombinant CYP, pro-luciferin dealkylation, luminescence, p450-cyp2c9; series mostly up to 57.1 µM; activity, negative = inhibition: at the top concentration
Sequence (P11712 whole entry, looked up): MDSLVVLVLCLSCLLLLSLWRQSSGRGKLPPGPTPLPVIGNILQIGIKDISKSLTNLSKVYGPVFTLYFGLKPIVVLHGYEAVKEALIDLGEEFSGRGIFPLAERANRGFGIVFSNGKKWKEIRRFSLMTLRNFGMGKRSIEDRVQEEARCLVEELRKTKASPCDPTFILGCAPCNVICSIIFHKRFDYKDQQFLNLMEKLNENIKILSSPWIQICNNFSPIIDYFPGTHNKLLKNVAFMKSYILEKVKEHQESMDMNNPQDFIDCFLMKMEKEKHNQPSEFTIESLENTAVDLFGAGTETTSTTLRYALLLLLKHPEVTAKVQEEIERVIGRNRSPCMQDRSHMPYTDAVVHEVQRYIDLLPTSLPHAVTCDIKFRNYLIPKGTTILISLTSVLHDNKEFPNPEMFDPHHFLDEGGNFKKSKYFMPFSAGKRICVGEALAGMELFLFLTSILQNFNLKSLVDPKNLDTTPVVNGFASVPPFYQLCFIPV
On the % scale 0 is the no-effect control and ±100 the full control effect.

Structure (SMILES)	activity, negative = inhibition	AC50
C[C@@H]1CC[C@@H]2N(C1)C[C@H]1[C@@](O)([C@H](O)C[C@]3(O)[C@H]4CC[C@H]5[C@]6(O)O[C@]4(C[C@]13O)[C@@]5(C)CC[C@@H]6O)[C@@]2(C)O	-2.76% [at 11.4 µM] (inactive)	–
C=C1CC[C@H](O)C/C1=C/C=C1\CCC[C@]2(C)[C@H]1CC[C@H]2[C@@H](C)CCCC(C)C	1.21% [at 25.6 µM] (inactive)	–
c1csc(CN2CCC3(CCNCC3)CC2)n1	5.14% (inactive)	–
O=[N+]([O-])c1cc(O)c(O)c([N+](=O)[O-])c1	–	0.794 µM (active)
CC[C@]1([C@H]2O[C@@H]([C@@H]3O[C@](O)(CO)[C@@H](C)C[C@H]3C)C[C@H]2C)CC[C@@H]([C@]2(C)CC[C@@]3(C[C@@H](O)[C@@H](C)[C@@H]([C@H](C)[C@H](OC)[C@H](C)C(=O)O)O3)O2)O1	2.5% [at 25.6 µM] (inactive)	–
COc1ccccc1CN1CCCC2(CCN(C(=O)Oc3ccccc3)CC2)C1	2.58% (inactive)	–
C/C(O)=C(/C#N)C(=O)Nc1cc(Br)ccc1Br	15.6% (inactive)	–
CN(C)CCCc1c[nH]c2ccccc12	-1.95% [at 11.4 µM] (inactive)	–
CC(C)(C)CC(=O)NC(=S)Nc1ccccc1C(F)(F)F	–	2.51 µM (active)
N[C@H](Cc1c[nH]c2ccccc12)P(=O)(O)O	5.69% [at 11.4 µM] (inactive)	–
C[C@@]12CC[C@@H]3[C@H](CCC4=CC(=O)CC[C@]43C)[C@@H]1CC[C@@H]2C(=O)COS(=O)(=O)c1ccc(Br)cc1	-18.3% [at 11.4 µM] (inactive)	–
N[C@@H](CP(=O)(O)O)C(=O)O	6.98% [at 11.4 µM] (inactive)	–
COC(=O)NC/C=C\c1nc(CC/C=C\C(=O)O[C@H]2C[C@H]3CC(=O)O[C@@H](/C=C\CC(C)C)C[C@@H]4CC[C@H](C)[C@H](C[C@@H](OC)C[C@H](C2)O3)O4)co1	-4% [at 11.4 µM] (inactive)	–
C[C@]12CC[C@H]3c4ccc(O)cc4CC[C@@H]3[C@H]1CC[C@@H]2OC(=O)CCc1ccccc1	-8.07% [at 11.4 µM] (inactive)	–
C[N+]1([O-])[C@H]2CC[C@H]1CC(OC(=O)[C@@H](CO)c1ccccc1)C2 (some centres undefined)	3.51% [at 11.4 µM] (inactive)	–
CN(C)CS/C(N)=N/[C@H](O)C(Cl)(Cl)Cl	-28.6% [at 11.4 µM] (inactive)	–
O=C(CCN1CC2CCC(CC2)C1)c1cccs1	-7.86% [at 11.4 µM] (inactive)	–
CC1=NN=C(c2ccc(N)cc2)c2cc3c(cc2C1)OCO3	–	inactive and 1.26 µM (active)
CCOC(=O)c1ncn2c1[C@H]1CCCN1C(=O)c1cc(OC)ccc1-2	15.1% (inactive)	–
C[N+](C)(C)[C@H](Cc1c[nH]c(=S)[nH]1)C(=O)O	11.9% [at 11.4 µM] (inactive)	–
COc1ccc(C(=O)O[C@H]2CC[C@@]3(C)[C@H]4CC[C@H]5[C@]3(C[C@]3(O)[C@H]6CN7C[C@H](C)CC[C@H]7[C@](C)(O)[C@]6(O)[C@H](O)C[C@]53O)O[C@]24O)cc1OC	-11.3% [at 11.4 µM] (inactive)	–

Structure (SMILES)	activity, negative = inhibition	AC50
c1cnc(N2CCC3(CCNCC3)CC2)nc1	inactive	–
CCCN1CCc2cccc3c2[C@@H]1Cc1ccc(O)c(O)c1-3	-23.4% (inactive)	–
CC1=C(O)C(=O)[C@H]2O[C@@H]2C1=O	-9.89% (inactive)	–
CC1(C)[C@@H]2CC[C@]1(C)CN(CCC[N+](C)(C)C)C2	1.62% [at 11.4 µM] (inactive)	–
CN(C(=O)Cc1ccccc1)[C@H](CN1CCCC1)c1ccccc1	-8.81% (inactive)	–
CC(=O)N1CC[N+](C)(C)CC1	3.49% (inactive)	–
O=C(c1csnn1)N1CCC2(CC1)CN(Cc1ccncc1)C2	–	10 µM (active)
CN1CCc2cc(O)cc3c2[C@H]1Cc1ccc(O)c(O)c1-3	-22.6% (inactive)	–
C[C@]12CC[C@H]3c4ccc(O)cc4CC[C@@H]3[C@H]1CC[C@@H]2OP(=O)(O)O	12.3% [at 11.4 µM] (inactive)	–
CN(C)CCC(=O)[C@@]1(O)CC[C@H]2[C@H]3CC=C4C[C@@H](O)CC[C@]4(C)[C@H]3CC[C@]21C	–	2.51 µM (active)
COc1cc([C@H]2c3cc4c(cc3[C@@H](O)[C@@H]3COC(=O)[C@H]23)OCO4)cc(OC)c1OC	–	1.26 µM (active)
O=NN(Cc1ccc(Cl)cc1)[C@@H](C(=O)O)c1ccccc1	-22.5% [at 11.4 µM] (inactive)	–
CO[C@H]1[C@H](O)[C@H](O[C@@H]2[C@H](Oc3cccc4c(O)c5c(=O)oc6ccc(C)c7c(=O)oc(c34)c5c67)O[C@@H](C)[C@H](O)[C@H]2O)O[C@@H](C)[C@@H]1O	-7.14% [at 11.4 µM] (inactive)	–
O=C(Nc1ccccc1)N1CCC2(CC1)CCN(C(=O)Oc1ccccc1)CC2	-2.26% (inactive)	–
C[C@@H]1[C@@H]2Cc3ccc(O)cc3[C@@]1(C)CCN2CC1CC1	-8.03% (inactive)	–
O=C(O)CN1CCN(CC(=O)O)CC(=O)[O][Hg][O]C(=O)C1	–	1.26 µM (active)
O=C(O)/C=C\c1ccc[c]([Sb](=[O])([OH])[OH])c1	12.8% [at 11.4 µM] (inactive)	–
C[C@@H](C(=O)OC1C[C@H]2CC[C@@H](C1)N2C)c1ccc(Br)cc1 (some centres undefined)	2% (inactive)	–
CCNC(=S)NC1CC2CCCC(C1)N2Cc1ccco1 (centres undefined)	-3.86% (inactive)	–
C/C=C(\C)C(=O)O[C@@H]1C(C)=C2[C@H]([C@@H]1OC(=O)CCCCCCC)[C@@](C)(OC(C)=O)C[C@@H](OC(=O)CCC)[C@@]1(O)[C@H]2OC(=O)[C@]1(C)O	–	31.6 µM (active)
C[C@H](N)c1cccc(Cl)c1Cl	-4.33% (inactive)	–

Structure (SMILES)	activity, negative = inhibition	AC50
O=c1c2ccccc2nc(N2CCCC2)n1-c1ccc(Cl)cc1	–	14.1 µM (active)
CCCN1CCC[C@@H]2Cc3nc(N)ncc3C[C@H]21	-20.2% (inactive)	–
NCCCN1CCN(c2ccccc2)CC1	3.16% [at 11.4 µM] (inactive)	–
Nc1ccccc1O.O.O=C(O)[C@H]1[O][Sb][O][C@H]1C(=O)O	14.2% [at 11.4 µM] (inactive)	–
COC(=O)N1CCC2(CCN(CC(C)C)CC2)CC1	2.36% (inactive)	–
CC(C)CNC(=S)NC1CC2CCCC(C1)N2Cc1ccco1 (centres undefined)	–	2.82 µM (active)
CC1=NN(c2ccccc2)C(=O)[C@@H]1N=Nc1ccc([As](=O)(O)O)c(O)c1	–	3.16 µM (active)
COc1ccc(C[C@@H](N)c2ccc(OC)cc2)cc1	-15.8% [at 11.4 µM] (inactive)	–
C[C@H]1[C@H](NC(=O)/C(=N/OC(C)(C)C(=O)O)c2csc(N)n2)C(=O)N1S(=O)(=O)O (stereo in doubt)	14% [at 25.6 µM] (inactive)	–
C/C=C1\C[N@@+]2(C)CC[C@@]34C(=C(C=O)[C@H]1C[C@H]32)Nc1ccccc14	inactive	–
CC(C)(C)NC[C@H](O)c1ccccc1Cl	11.1% (inactive)	–
CCCc1cc2c(n1Cc1cccc(Cl)c1)C(C)C1CN(C(=O)c3ccccc3)C(C)(C(=O)OC)C21 (centres undefined)	–	5.01 µM (active)
CN1C(=O)c2ccccc2Sc2ccc(C(=O)N3CCC4(CC3)OCCO4)cc21	–	8.91 µM (active)
C[C@@H](Cc1ccc(OCC(=O)O)cc1)NC[C@H](O)c1cccc(Cl)c1	–	inactive and 6.31 µM (active)
CCC(COC(=O)NC)NC(=O)Oc1ccccc1 (centres undefined)	21.5% (inactive)	–
C=CCN1CC[C@]23c4c5ccc(O)c4O[C@@H]2/C(=N/NC(=O)c2ccccc2)CC[C@@]3(O)[C@H]1C5	inactive	–
COC(=O)[C@@H]1c2cc3c(c(O)c2[C@@H](O)C[C@]1(C)O)C(=O)c1c(O)cc2c(c1C3=O)O[C@H]1O[C@@]2(C)[C@@H](O)[C@H](N(C)C)[C@H]1O	-12.9% [at 11.4 µM] (inactive)	–
CCSCC[C@H](N)C(=O)O	-1.99% [at 11.4 µM] (inactive)	–
CC[C@H]1C(=O)OC[C@H]1Cc1cncn1C	-29.2% [at 11.4 µM] (inactive)	–
N[C@@H](Cn1oc(=O)[nH]c1=O)C(=O)O	inactive	–
CC(C)CC(=O)C[C@H](O)C(Cl)(Cl)Cl	-21.3% [at 11.4 µM] (inactive)	–

Structure (SMILES)	activity, negative = inhibition	AC50
O=[As](O)(O)c1ccc(N=Nc2ccc(O)cc2)cc1	-6.31% [at 11.4 µM] (inactive)	–
CC(C)CCC[C@@H](C)[C@@H]1CC[C@@H]2[C@H]3CC[C@H]4C[C@@H](N)CC[C@@]4(C)[C@@H]3CC[C@]21C	4.77% [at 11.4 µM] (inactive)	–
COC(=O)C1(C)C=C2C(=C(C)C(=O)C2C)CN1 (centres undefined)	-24.9% (inactive)	–
C[N+]1(C)CCN(c2ccccc2)CC1	15.2% (inactive)	–
NCC[C@H](O)C(=O)N[C@H]1C[C@@H](N)[C@@H](O[C@H]2O[C@@H](CN)[C@@H](O)[C@@H](O)[C@@H]2N)[C@@H](O[C@H]2O[C@@H](CO)[C@@H](O)[C@@H]2O)[C@@H]1O	-2.49% [at 25.6 µM] (inactive)	–
O=C(Oc1ccccc1)N1CCC[C@@]2(CCN(C(c3ccccc3)c3ccccc3)C2)C1	-10.2% (inactive)	–
O=C(Oc1ccccc1)N1CCC2(CCN(Cc3ccncc3)CC2)CC1	–	3.98 µM (active)
Cc1cc(NC(=O)CCC(=O)N2CCC3(CC2)OCCO3)no1	14.5% (inactive)	–
CC1=C2C(=O)[C@@H]3[C@@H](CC=C4C[C@@H](O)CC[C@@]43C)[C@H]2CC[C@@]12O[C@H]1C[C@H](C)CN[C@H]1[C@@H]2C	-3.17% [at 11.4 µM] (inactive)	–
Cc1cc(OCc2ccc([N+](=O)[O-])cc2)c2c3c(c(=O)oc2c1)CCCC3	–	0.141 µM (active)
NCC#Cc1ccccc1	–	10 µM (active)
CN1C2CCC1CC(OC(=O)c1ccc(Cl)cc1)C2 (centres undefined)	0.397% (inactive)	–
CC[C@H](C)C(=O)O[C@@H]1[C@H](O)[C@@H]2[C@H](CN3C[C@@H](C)CC[C@@H]3[C@@]2(C)O)[C@@H]2C[C@@]34O[C@@]5(O)[C@@H](OC(=O)[C@](C)(O)CC)CC[C@@]3(C)[C@H]5[C@H](OC(C)=O)[C@@H](OC(C)=O)[C@H]4[C@]12O	23.1% [at 25.6 µM] (inactive)	–
O=c1[nH]cnc2[nH]cc(CN3CCCCC3)c12	-6.24% [at 11.4 µM] (inactive)	–
CC(=O)O[C@H]1CC[C@@]2(C)[C@@H](CC[C@H]3[C@H]2CC(=O)[C@@]2(C)[C@@H]3C[C@H]3CC(C)=CC(=O)[C@H]32)C1	-10.2% [at 11.4 µM] (inactive)	–
N[C@@H](Cc1cc(Br)c(O)c(Br)c1)C(=O)O	-7.73% [at 11.4 µM] (inactive)	–
Cc1ccc(NC(=[OH+])c2cc3ccccc3cc2O)c(C)c1.Cc1ccc(NC(=[OH+])c2cc3ccccc3cc2O)c(C)c1.[Ni]	–	3.16 µM (active)
CN1[C@H](CC(=O)c2ccccc2)CCC[C@H]1C[C@H](O)c1ccccc1	-7.25% (inactive)	–
C[C@@]12CC[C@H]3[C@H](CC=C4C[C@@H](O)CC[C@@]43C)[C@@H]1CC[C@@H]2N(CCO)CCO	7.98% [at 11.4 µM] (inactive)	–
CCOC(=O)c1ncn2c1CN(C)C(=O)c1cc(F)ccc1-2	0.585% (inactive)	–
O=C(Nc1ccccc1)N1CC[C@@]2(CCCN(C(=O)Oc3ccccc3)C2)C1	inactive	–
